Experimental data reported in a collection of fitness landscapes (doi:10.1016/j.celrep.2020.107928).
The full ranking holds about 81,000 sequences; the median of “one-hybrid fitness for binding parS DNA” is about -0.17, and the highest 2% start at about 0.51. What follows is part of a selection rich in the highest values, with near analogues and random picks from the rest.

B1: Caulobacter ParB omega fusion; a variant is named by its letters at X, in order, B8GW30 (parent)
chain: MESVVVGEPGMSEGRRGLGRGLSALLGEVDAAPAQAPGEQLGGSREAPIEILQRNPDQPRRTFREEDLEDLSNSIREKGVLQPILVRPSPDTAGEYQIVAGERAWRAAQRAGLKTVPIMVRELDDLAVLEIGIIENVQRADLNVLEEALSYKVLMEKFERTQENIAQTIGKSXSHVANXMRLLXLPDEVQSYLVSGELTAXHARAIAAAADPVALAKQIIEGGLSVRETEALARKAPNLSAGKSKGGRPPRVKDTDTQALESDLSSVLGLDVSIDHRGSTGTLTITYATLEQLDDLCNRLTRGI

Variants of: B1
Test: one-hybrid fitness for binding parS DNA (scaled: cognate 1, non-cognate 0); higher = stronger binding
Conditions: with parS DNA site
Method in brief: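 Caulobacter ParB libraries with four specificity codons randomised were screened by bacterial one-hybrid selection in the E. coli USO strain, using a HIS3 reporter whose site lies 19 bp from the promoter. Selection ran for 48 hours at 37°C on M9 lacking histidine, with 0.1 mM IPTG and 5 mM 3-AT. Plasmids were Illumina-sequenced before and after selection, three replicate libraries were pooled, and variants with under 10 reads were dropped. Fitness is the log change in each variant's read ratio to wild type, rescaled against the cognate and non-cognate sites.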

one-hybrid fitness for binding parS DNA, 0.66:
RNYT

one-hybrid fitness for binding parS DNA, 0.658:
RKRT

one-hybrid fitness for binding parS DNA, 0.868:
RKYT

one-hybrid fitness for binding parS DNA, 0.229:
RLDF

one-hybrid fitness for binding parS DNA, 0.592:
RAAA

one-hybrid fitness for binding parS DNA, 0.805:
RVEC

one-hybrid fitness for binding parS DNA, 0.71:
RRIC

one-hybrid fitness for binding parS DNA, 0.799:
RHFC

one-hybrid fitness for binding parS DNA, 0.94:
RLNC

one-hybrid fitness for binding parS DNA, 0.846:
RSYT

one-hybrid fitness for binding parS DNA, 0.412:
RKPT

one-hybrid fitness for binding parS DNA, 0.818:
RCRT

one-hybrid fitness for binding parS DNA, 0.627:
RRNA

one-hybrid fitness for binding parS DNA, 0.238:
RNSM

one-hybrid fitness for binding parS DNA, 0.611:
RMVA

one-hybrid fitness for binding parS DNA, 0.813:
RCDT
RRYA
RVEG

one-hybrid fitness for binding parS DNA, 0.21:
RLIH

one-hybrid fitness for binding parS DNA, 0.745:
RIKA

one-hybrid fitness for binding parS DNA, 0.329:
RKDN

one-hybrid fitness for binding parS DNA, 0.573:
RYFA

one-hybrid fitness for binding parS DNA, 0.691:
RWFS
RVET

one-hybrid fitness for binding parS DNA, 0.346:
RNHN

one-hybrid fitness for binding parS DNA, 0.26:
RWAN

one-hybrid fitness for binding parS DNA, 0.74:
RNQT

one-hybrid fitness for binding parS DNA, 0.795:
RLIT

one-hybrid fitness for binding parS DNA, 0.939:
RKDG

one-hybrid fitness for binding parS DNA, 0.865:
RHAT

one-hybrid fitness for binding parS DNA, 0.319:
RHFN

one-hybrid fitness for binding parS DNA, 0.786:
RNRT

one-hybrid fitness for binding parS DNA, 0.966:
RSSC

one-hybrid fitness for binding parS DNA, 0.345:
RNRM

one-hybrid fitness for binding parS DNA, 0.215:
RRPM
RESC

one-hybrid fitness for binding parS DNA, ≤ 0.2:
AHCT
SYTS
LAQL
LSDG
ISTA
MTHL
CYFG
RKHH
RKYF
RKHP
RKYK
YKNL
VDMS
HRNI
NWKR
FKRH
TTLP
LGQS
DPGV
ITRV
WNTN
RKGQ
RKQP
RKRR
RKDK
RKQH
RKRQ
TDGD
RCPL
WHLG
CRRN
ITGW
RLNK
RLNE
RLDQ
TYDG
RNWF
RNRR
QFRW
LVVI
PETN
YEDL
KWKD
VTLP
HAAI
PKVP
RNQR
RNHD
RNGR
RNLH
RNLP
QRGN
GVHD
VTSQ
MGWS
QCRG
QHQC
LAPW
HMRI
VDML
HQSC
DSFI
LCFF
ETSR
RNCM
RNCQ
QRCF
DGSS
YRDA
AKTQ
RRIQ
SLCD
HGNW
EVCS
LNAY
AANM
ILWI
ALYC
DAAA
NAAA
NQKR
LMTS
GGWG
HSNS
QTKP
RHAF
RHAR
RHFK
RHFR
QLSE
TNGD
DMVA
EGMC
HPGG
CLLW
RPDT
RDDT
RPYT
REDT
REYT
RSNP
RSDM
SYNF
QNNL
QNNR
VNTR
TLTC
VASF
ARLY
RPNT
RDYT
RPRT
RENT
RSRP
SLNY
EHPE
LPKC
QHRW
TTHM
QPTM
YDPM
GMKG
RWFN
RWAD
RWFY
GDED
SDVG
DRSA
NRQA
DRQA
NRHA
NRGA
DRHA
NRSA
GDYT
HYRC
YDLT
IYQL
WAPR
MWAV
ANEG
LPHA
SKVC
PETH
DRCA
NRNA
NRCA
NRLA
DRLA
DRNA
QLGG
IAPM
RPYR
TTSM
ICYT
SEWR
NRYA
DLNV
GSGS
YIFC
INTG
RVEK
RVED
RVEH
RVEP
RVEF
RVEI
HNSL
FLAG
RRQE
SFER
HAWC
PTHS
NYFA
PYFA
NNWM
DTAQ
AYES
PDYS
LGYC
PVSM
NIVA
YQPY
GEYG
TWSS
LCRP
RKNQ
RKNR
TSWS
KARL
PVGS
QVWC
RHFP
HWFS
RPMV
ETTA
SPEG
RPSC
RSSH
TKKI
QGCC
LEMT
CTGE
VMPA
NSSL
RLPQ
RLID
RLPK
TGTF
DRTR

one-hybrid fitness for binding parS DNA, 0.307:
RNPT

one-hybrid fitness for binding parS DNA, 0.938:
RLDC

one-hybrid fitness for binding parS DNA, 0.624:
RAFA

one-hybrid fitness for binding parS DNA, 0.351:
RKLN

one-hybrid fitness for binding parS DNA, 0.501:
RRRA

one-hybrid fitness for binding parS DNA, 0.535:
RNWT

one-hybrid fitness for binding parS DNA, 0.879:
RCNT

one-hybrid fitness for binding parS DNA, 0.815:
RRLA

one-hybrid fitness for binding parS DNA, 0.729:
RKQT

one-hybrid fitness for binding parS DNA, 0.911:
RSNT

one-hybrid fitness for binding parS DNA, 0.856:
RKLT

one-hybrid fitness for binding parS DNA, 0.294:
RVEN

one-hybrid fitness for binding parS DNA, 0.963:
RCYT

one-hybrid fitness for binding parS DNA, 0.723:
RNHT

one-hybrid fitness for binding parS DNA, 0.612:
RNCT

one-hybrid fitness for binding parS DNA, 0.756:
RKHT

one-hybrid fitness for binding parS DNA, 0.332:
RRIY

one-hybrid fitness for binding parS DNA, 0.832:
RKDT
RSRT

one-hybrid fitness for binding parS DNA, 0.352:
RKIY

one-hybrid fitness for binding parS DNA, 0.683:
RNLT

one-hybrid fitness for binding parS DNA, 0.306:
RNGY

one-hybrid fitness for binding parS DNA, 0.675:
RKIT

one-hybrid fitness for binding parS DNA, 0.761:
RRCA

one-hybrid fitness for binding parS DNA, 0.948:
RVES

one-hybrid fitness for binding parS DNA, 0.285:
RGGA

one-hybrid fitness for binding parS DNA, 0.699:
RRQA

one-hybrid fitness for binding parS DNA, 0.231:
RVEM
RKDH

one-hybrid fitness for binding parS DNA, 0.764:
RKGT

one-hybrid fitness for binding parS DNA, 0.38:
RKDY

one-hybrid fitness for binding parS DNA, 0.851:
RRDA

one-hybrid fitness for binding parS DNA, 0.232:
RSRH

one-hybrid fitness for binding parS DNA, 0.696:
RNGT
RSDT

one-hybrid fitness for binding parS DNA, 0.223:
RKLH

one-hybrid fitness for binding parS DNA, 0.746:
RNST

one-hybrid fitness for binding parS DNA, 0.262:
RKGM

one-hybrid fitness for binding parS DNA, 0.796:
RRPC

one-hybrid fitness for binding parS DNA, 0.216:
RERT

one-hybrid fitness for binding parS DNA, 0.707:
RHFT

one-hybrid fitness for binding parS DNA, 0.403:
RHAY

one-hybrid fitness for binding parS DNA, 0.585:
RIVA

one-hybrid fitness for binding parS DNA, 0.749:
RRGA

one-hybrid fitness for binding parS DNA, 0.693:
RRHA
RRSA

one-hybrid fitness for binding parS DNA, 0.28:
RHAM

one-hybrid fitness for binding parS DNA, 0.907:
RKNG

one-hybrid fitness for binding parS DNA, 0.427:
RNIT

one-hybrid fitness for binding parS DNA, 0.436:
RSSN

one-hybrid fitness for binding parS DNA, 0.228:
RNQM

one-hybrid fitness for binding parS DNA, 0.961:
RCSC

one-hybrid fitness for binding parS DNA, 0.58:
RLPT

one-hybrid fitness for binding parS DNA, 0.735:
RMKA

one-hybrid fitness for binding parS DNA, 0.876:
RWAS

one-hybrid fitness for binding parS DNA, 0.275:
RNWY

one-hybrid fitness for binding parS DNA, 0.933:
RHAC

one-hybrid fitness for binding parS DNA, 0.399:
RNSY

one-hybrid fitness for binding parS DNA, 0.559:
RYAA

one-hybrid fitness for binding parS DNA, 0.445:
RSNN
